Source: PubChem BioAssay
The source made the active and inactive calls.

Legend:
[1] = small molecules captured by biotinylated probe aFSTL3 – biochemical, small-molecule microarray, fluorescence 635/667, stem cell growth factor project, primary screen (AID 1064); conditions: higher = more signal;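 further: measures binding of the biotinylated anti-FSTL3 antibody to printed compounds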
[2] = binders from COS7 lysate, DM2A8 probe, primary screen, torsin A project, cell lysate, small-molecule microarray, fluorescence 635/667 (AID 1065); conditions: higher = more signal, COS7 lysate expressing mutant human TOR1A
[3] = small molecules captured by biotinylated probe aFGF2 – biochemical, small-molecule microarray, fluorescence 635/667, stem cell growth factor project, primary screen (AID 1067); conditions: higher = more signal;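 further: measures binding of biotinylated aFGF2 protein to printed compounds on slides; z-score merges feature fluorescence and signal-to-noise across triplicate slides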
[4] = small molecules captured by biotinylated probe aFGF10 – biochemical, small-molecule microarray, fluorescence 635/667, stem cell growth factor project, primary screen (AID 1071); conditions: higher = more signal;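 further: score merges 667 nm spot intensity and signal to noise from triplicate slides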
[5] = biological target: Neurogenic locus notch homolog protein 2 (Homo sapiens) (UniProt Q04721); assay: small molecules binding Notch2 protein – biochemical, small-molecule microarray, 635 nm fluorescence, stem cell growth factors, primary screen (AID 1073); conditions: higher = more signal
[6] = biological target: Pro-neuregulin-1, membrane-bound isoform (Homo sapiens) (UniProt Q02297); assay: small molecules binding neuregulin-1 protein – biochemical, small-molecule microarray, fluorescence 635/667, psychiatric disease protein project, primary screen (AID 1075); conditions: NRG1 binding, 635 nm fluorescence, higher = more signal;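 further: score combines 667 nm spot fluorescence with signal to noise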
[7] = tested on: Neuregulin-1 EGF-like domain; assay: small molecules binding NRG1 EGF domain – biochemical, small-molecule microarray, 635 nm fluorescence, primary screen (AID 1081); conditions: higher = more signal;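 further: binding of the protein to compounds printed on small-molecule microarray slides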
[8] = FRG1 expression reporter modulators in myotubes – cell-based, C2C12 myotubes, firefly/Renilla luciferase, luminescence, FRG1 inhibition for FSHD, primary screen (AID 1084); conditions: FRG1 promoter luciferase, higher = more signal, called active from +8 up or from −8 down
[9] = small molecules captured by biotinylated probe aFST – biochemical, small-molecule microarray, fluorescence 635/667, stem cell growth factor project, primary screen (AID 1086); conditions: higher = more signal;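 further: score merges 667 nm fluorescence with signal-to-noise of each printed compound spot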
[10] = binders of probe aHhip on microarray, primary screen, stem cell growth factor project, biochemical, small-molecule microarray, fluorescence 635/667 (AID 1087); conditions: higher = more signal;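 further: score merges spot fluorescence at 667nm with spot signal to noise ratio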
[11] = tested on: PRMT1 (protein arginine N-methyltransferase 1); assay: small molecules binding arginine methyltransferase PRMT1 – biochemical, small-molecule microarray, 635 nm fluorescence, primary screen (AID 1088); conditions: higher = more signal;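 further: binding of Prmt1 protein to compounds spotted on small-molecule microarray slides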
[12] = growth effects on S. cerevisiae YJM789 – YJM789 clinical isolate, OD600, 24 h, basal, primary screen (AID 1089); conditions: higher = more signal, called active from +8 up or from −8 down;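 further: growth of clinical yeast isolate S. cerevisiae YJM 789 seeded 1000 cells per well; test concentration not given here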
[13] = S. pombe growth modifiers, basal conditions – strain 972, OD600, 24 h, no modulator, primary screen (AID 1090);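 further: basal condition with compound alone and no growth modifier present; test concentration not given here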; conditions: S. pombe 972 growth, higher = more signal, called active from +8 up or from −8 down
[14] = budding yeast growth modifiers under rapamycin – strain BY4716, OD600, 96 h, primary screen (AID 1091); further: test concentration not given here; conditions: S. cerevisiae BY4716 + rapamycin, higher = more signal, called active from +8 up or from −8 down
[15] = biological target: Torsin-1A-interacting protein 2 (Homo sapiens) (UniProt Q8NFQ8); assay: small molecules binding lysate-expressed LULL1 – cell lysate, human LULL1 lysate, 635/667 nm fluorescence, primary screen (AID 1092); conditions: small-molecule microarray, hLULL1 lysate binding, 635 nm fluorescence; higher = more signal;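 further: probe is lysate of COS7 cells overexpressing human LULL1; score merges per-feature 667 nm fluorescence with signal-to-noise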
[16] = optical density change of DRC41 E. coli – strain DRC41, OD650, 24 h, E. coli filamentation project, primary screen (AID 1093);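 further: MC1000 strain lacking acrAB efflux and sulA so SOS filamentation is blocked; test concentration not given here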; conditions: E. coli DRC41 growth, higher = more signal, called active from +8 up or from −8 down
[17] = probe aLefty2 binding to arrayed compounds – biochemical, biotinylated probe, 635/667 nm fluorescence, primary screen (AID 1094); conditions: small-molecule microarray, higher = more signal;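 further: score merges spot fluorescence near 667 nm with spot signal-to-noise ratio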
[18] = tested on: Noggin (protein binding on small-molecule microarray); assay: small molecules binding Noggin protein – biochemical, 635/667 nm fluorescence, primary screen (AID 1095); conditions: 635 nm fluorescence, higher = more signal;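 further: score merges 667 nm feature fluorescence with signal to noise over triplicate slides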
[19] = biological target: Neurogenic locus notch homolog protein 3 (Homo sapiens) (UniProt Q9UM47); assay: small molecules binding NOTCH3 protein – biochemical, 635/667 nm fluorescence, primary screen (AID 1096); conditions: small-molecule microarray, 635 nm fluorescence, higher = more signal
[20] = probe aEGFR binding to arrayed compounds – biochemical, biotinylated probe, 635/667 nm fluorescence, primary screen (AID 1097); conditions: small-molecule microarray, higher = more signal;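 further: probe is a biotinylated anti-EGFR antibody binding compounds printed on slides; score combines fluorescence near 667 nm and signal to noise of each spot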

Sequence of Pro-neuregulin-1, membrane-bound isoform (Homo sapiens) (Q02297 whole entry, looked up, the tested form may be a part, canonical isoform): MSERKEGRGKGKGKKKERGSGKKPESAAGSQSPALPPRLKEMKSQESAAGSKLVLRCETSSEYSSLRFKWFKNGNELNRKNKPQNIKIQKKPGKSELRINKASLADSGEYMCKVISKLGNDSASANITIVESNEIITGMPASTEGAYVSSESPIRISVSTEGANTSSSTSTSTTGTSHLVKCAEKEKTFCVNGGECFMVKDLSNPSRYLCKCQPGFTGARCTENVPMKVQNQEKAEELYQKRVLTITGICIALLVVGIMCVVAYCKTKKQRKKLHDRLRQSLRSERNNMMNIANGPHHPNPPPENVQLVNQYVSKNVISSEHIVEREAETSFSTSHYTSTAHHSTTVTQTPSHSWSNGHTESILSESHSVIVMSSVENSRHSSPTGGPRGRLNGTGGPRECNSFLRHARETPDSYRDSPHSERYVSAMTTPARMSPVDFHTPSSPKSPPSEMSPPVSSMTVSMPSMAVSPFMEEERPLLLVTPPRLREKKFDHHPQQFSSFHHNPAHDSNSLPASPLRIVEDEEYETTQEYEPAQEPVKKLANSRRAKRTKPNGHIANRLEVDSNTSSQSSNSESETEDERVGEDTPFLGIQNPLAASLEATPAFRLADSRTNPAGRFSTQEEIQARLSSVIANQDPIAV
Sequence of Neurogenic locus notch homolog protein 3 (Homo sapiens) (Q9UM47 whole entry, looked up): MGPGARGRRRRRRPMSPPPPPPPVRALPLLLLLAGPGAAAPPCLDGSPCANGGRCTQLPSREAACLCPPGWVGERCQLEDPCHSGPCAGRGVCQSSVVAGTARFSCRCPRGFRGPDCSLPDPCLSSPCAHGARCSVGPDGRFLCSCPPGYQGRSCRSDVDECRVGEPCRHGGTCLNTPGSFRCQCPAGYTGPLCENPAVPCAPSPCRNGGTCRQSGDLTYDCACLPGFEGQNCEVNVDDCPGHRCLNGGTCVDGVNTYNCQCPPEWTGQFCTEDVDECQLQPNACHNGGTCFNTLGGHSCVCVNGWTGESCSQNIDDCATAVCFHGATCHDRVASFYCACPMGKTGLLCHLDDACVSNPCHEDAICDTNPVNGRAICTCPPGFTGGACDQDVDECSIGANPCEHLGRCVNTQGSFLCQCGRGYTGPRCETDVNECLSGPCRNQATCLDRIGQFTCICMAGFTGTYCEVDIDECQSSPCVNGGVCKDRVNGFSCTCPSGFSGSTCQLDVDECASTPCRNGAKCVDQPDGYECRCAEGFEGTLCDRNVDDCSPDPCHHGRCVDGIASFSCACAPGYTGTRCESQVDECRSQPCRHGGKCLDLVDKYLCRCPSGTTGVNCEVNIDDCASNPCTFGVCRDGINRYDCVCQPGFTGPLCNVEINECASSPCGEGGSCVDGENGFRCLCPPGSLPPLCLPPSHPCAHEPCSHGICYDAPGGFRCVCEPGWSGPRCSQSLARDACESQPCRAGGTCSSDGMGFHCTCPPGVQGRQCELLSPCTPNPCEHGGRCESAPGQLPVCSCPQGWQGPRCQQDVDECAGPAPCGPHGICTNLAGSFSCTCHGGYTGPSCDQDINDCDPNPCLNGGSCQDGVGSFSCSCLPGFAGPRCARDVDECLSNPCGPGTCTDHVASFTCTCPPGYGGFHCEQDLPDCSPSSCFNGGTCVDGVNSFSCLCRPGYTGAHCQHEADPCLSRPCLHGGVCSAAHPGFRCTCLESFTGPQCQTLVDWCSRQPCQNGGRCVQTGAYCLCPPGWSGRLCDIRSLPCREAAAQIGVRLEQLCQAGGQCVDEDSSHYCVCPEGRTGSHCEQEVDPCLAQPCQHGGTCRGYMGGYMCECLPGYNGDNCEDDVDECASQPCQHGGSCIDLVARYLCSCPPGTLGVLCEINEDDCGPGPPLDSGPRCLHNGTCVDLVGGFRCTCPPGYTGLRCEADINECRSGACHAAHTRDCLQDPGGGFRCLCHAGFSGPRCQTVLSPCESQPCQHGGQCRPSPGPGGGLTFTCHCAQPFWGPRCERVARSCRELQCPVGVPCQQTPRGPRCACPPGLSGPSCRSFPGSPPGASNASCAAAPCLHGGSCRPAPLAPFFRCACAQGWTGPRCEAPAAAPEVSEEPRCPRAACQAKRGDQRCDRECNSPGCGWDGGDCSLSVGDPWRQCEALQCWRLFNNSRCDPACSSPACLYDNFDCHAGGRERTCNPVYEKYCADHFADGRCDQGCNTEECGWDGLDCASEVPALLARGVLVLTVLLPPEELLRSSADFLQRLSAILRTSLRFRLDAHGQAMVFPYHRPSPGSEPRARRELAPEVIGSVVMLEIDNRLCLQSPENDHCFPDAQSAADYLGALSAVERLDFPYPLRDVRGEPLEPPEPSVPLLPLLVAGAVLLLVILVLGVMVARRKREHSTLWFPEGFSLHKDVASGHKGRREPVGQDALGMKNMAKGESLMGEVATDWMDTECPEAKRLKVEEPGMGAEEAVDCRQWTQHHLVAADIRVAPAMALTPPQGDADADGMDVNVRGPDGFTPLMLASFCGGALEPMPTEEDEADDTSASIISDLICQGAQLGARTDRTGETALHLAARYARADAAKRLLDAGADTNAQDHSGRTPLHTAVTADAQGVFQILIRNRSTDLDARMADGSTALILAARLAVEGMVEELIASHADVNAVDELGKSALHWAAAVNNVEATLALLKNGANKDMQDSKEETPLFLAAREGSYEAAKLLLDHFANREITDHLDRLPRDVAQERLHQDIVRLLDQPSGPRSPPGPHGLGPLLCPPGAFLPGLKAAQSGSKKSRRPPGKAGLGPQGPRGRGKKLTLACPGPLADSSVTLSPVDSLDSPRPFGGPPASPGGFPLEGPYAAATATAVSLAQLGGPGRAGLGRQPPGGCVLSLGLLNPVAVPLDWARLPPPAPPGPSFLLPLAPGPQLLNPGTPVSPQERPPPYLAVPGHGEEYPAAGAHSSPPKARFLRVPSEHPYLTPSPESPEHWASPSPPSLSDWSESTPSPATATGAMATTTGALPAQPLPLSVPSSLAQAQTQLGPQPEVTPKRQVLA
Sequence of Torsin-1A-interacting protein 2 (Homo sapiens) (Q8NFQ8 whole entry, looked up): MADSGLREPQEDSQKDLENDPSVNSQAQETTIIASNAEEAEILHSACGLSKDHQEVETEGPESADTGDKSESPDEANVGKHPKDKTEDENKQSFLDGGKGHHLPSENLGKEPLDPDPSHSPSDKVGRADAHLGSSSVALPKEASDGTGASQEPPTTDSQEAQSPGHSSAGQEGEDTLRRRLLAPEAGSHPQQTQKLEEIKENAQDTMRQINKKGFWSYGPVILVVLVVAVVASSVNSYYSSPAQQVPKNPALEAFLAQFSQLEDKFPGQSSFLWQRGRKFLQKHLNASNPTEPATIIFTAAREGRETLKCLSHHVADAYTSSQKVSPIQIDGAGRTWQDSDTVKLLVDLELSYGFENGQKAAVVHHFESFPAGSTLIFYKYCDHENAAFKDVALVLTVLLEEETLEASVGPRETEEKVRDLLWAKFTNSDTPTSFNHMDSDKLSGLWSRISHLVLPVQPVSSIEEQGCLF

SMILES | composite z-score [1] | composite z-score [2] | composite z-score [3] | composite z-score [4] | composite z-score [5] | composite z-score [6] | composite z-score [7] | z-score [8] | composite z-score [9] | composite z-score [10] | composite z-score [11] | z-score [12] | z-score [13] | z-score [14] | composite z-score [15] | z-score [16] | composite z-score [17] | composite z-score [18] | composite z-score [19] | composite z-score [20]
O=C1[C@H]2[C@H]3[C@H](O)[C@H](O)CC(=NOC[C@@H](O)COCc4ccco4)[C@H]3CC[C@H]2C(=O)N1c1ccc(F)cc1F | -0.191 | 0.862 | -0.142 | 0.0434 | -0.853 | -0.452 | 1.23 | -1.53 (inactive) | -0.999 | -0.0047 | -0.012 | -3.68 (inactive) | -1.99 (inactive) | -1.97 (inactive) | -0.701 | -1.13 (inactive) | -0.469 | -0.349 | -0.927 | -0.165
CCN1C(=O)[C@H]2[C@H]3[C@H](O)[C@H](O)CC(=NNC(=O)OCc4ccc(OC)cc4)[C@@H]3CC[C@H]2C1=O | 1.28 | -0.0691 | -0.0235 | 0.0306 | -0.213 | -0.295 | -0.46 | 0.127 (inactive) | 0.508 | -0.374 | -0.235 | -1.31 (inactive) | -1.45 (inactive) | -0.287 (inactive) | 0.0228 | 0.214 (inactive) | 0.241 | 0.51 | -0.428 | -0.113
C=CC1=C[C@H](O)[C@@H]2O[C@@H]2C12OCCCO2 | -0.0605 | 0.2 | -0.204 | 0.206 | 0.0754 | 0.122 | 0.35 | 0.293 (inactive) | -0.136 | 0.0274 | -0.12 | -0.532 (inactive) | 0.199 (inactive) | -0.138 (inactive) | -0.119 | -0.0339 (inactive) | -0.244 | 0.412 | -0.239 | 0.009
COC(=O)CC=C[C@@H](C)[C@@H](C=NOCC[C@@H]1C=C[C@H](OC(C)=O)[C@@H](COC(C)=O)O1)NS(=O)(=O)c1ccc(C)cc1 | -0.186 | 1.86 | -0.129 | -0.371 | -0.134 | -0.512 | -0.123 | 0.0469 (inactive) | 0.153 | -0.0296 | 0.477 | 0.787 (inactive) | 0.466 (inactive) | -0.448 (inactive) | -0.0098 | 0.545 (inactive) | 0.135 | 0.706 | -0.213 | 0.0511
O=C1C2=CC[C@H]3C(=O)N(c4cccc(Oc5ccccc5)c4)C(=O)[C@H]3[C@H]2[C@H](O)[C@@H]2O[C@H]12 | -0.476 | 0.337 | -0.14 | 0.258 | -0.139 | 0.0597 | 0.129 | -0.492 (inactive) | 0.373 | -0.184 | 0.435 | 0.135 (inactive) | -0.974 (inactive) | -0.147 (inactive) | -0.122 | -0.425 (inactive) | -0.139 | 0.744 | 0.92 | -0.0219
COCOc1ccc(Br)cc1C(=O)[C@@H]1O[C@H]1c1cccc(OC)c1 | -0.305 | -0.0196 | -0.122 | 0.204 | 0.333 | -0.268 | 0.287 | -0.0714 (inactive) | -0.0156 | -0.202 | -0.0021 | -1.33 (inactive) | -6.67 (inactive) | -0.822 (inactive) | 0.497 | 1.58 (inactive) | -0.142 | 0.455 | 0.257 | -0.112
C[C@H]1CC[C@H]2C(=O)OC(CO)CN2[C@@H]1c1ccc(Br)cc1 (stereo not given in full) | -0.321 | 0.414 | -0.145 | -0.0786 | -0.453 | -0.365 | 0.374 | -0.761 (inactive) | -0.104 | -0.0645 | 0.14 | -0.276 (inactive) | -0.315 (inactive) | 0.603 (inactive) | -0.467 | 0.458 (inactive) | -0.236 | 0.0982 | -0.0249 | -0.145
COC(=O)CC=C[C@@H](C)[C@@H](C=NO[C@@H]1O[C@H](COC(C)=O)[C@@H](OC(C)=O)[C@H](OC(C)=O)[C@H]1OC(C)=O)OC | -0.48 | 1.26 | 0.0167 | -0.41 | 1.03 | -0.617 | -1.05 | 0.572 (inactive) | 0.354 | 0.189 | 1.18 | 0.492 (inactive) | 0.146 (inactive) | 0.119 (inactive) | 0.062 | -0.742 (inactive) | -0.0397 | 0.27 | -0.297 | -0.0506
CC(=O)OC[C@H]1O[C@H](C#Cc2ccccc2)C=C[C@@H]1OC(C)=O | -0.306 | -0.0613 | -0.0474 | 0.346 | 0.32 | 0.232 | -0.11 | -0.284 (inactive) | 0.0157 | 0.281 | 0.48 | 0.444 (inactive) | -2.17 (inactive) | -0.747 (inactive) | 0.496 | 0.875 (inactive) | -0.0836 | 0.653 | 0.812 | -0.0953
O=c1n(Cc2cc3c(cc2Cl)OCO3)c(=O)n2n1CC[C@@H]1C(=NOC[C@@H](O)COCc3ccco3)[C@H]3O[C@H]3[C@@H](O)[C@@H]12 | -0.247 | 0.28 | -0.0878 | 0.217 | 0.169 | -0.112 | 0.0421 | 0.0388 (inactive) | -0.142 | 0.0398 | 0.101 | 1.52 (inactive) | 0.807 (inactive) | 1.24 (inactive) | 0.177 | 0.283 (inactive) | -0.286 | 0.323 | 0.667 | -0.0976
